Test results reported in the supplement of paper PMC6089552.
About 300 (9.4%) of roughly 3,200 compounds showed activity. This is one part of a sample in which actives are shown more often than they occur.

Test system: A673/TR/shEF
Experiment: cell viability (LOESS-normalised, relative to median of negative controls) (log2 ratio); higher = more viable cells (less compound effect), active = hit call of the paper (over 3 MAD below the median)
Conditions: treatment time: 72 h
How it was run: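 Viability of A673/TR/shEF Ewing sarcoma cells was determined by CellTiter-Glo luminescence. The cells, at 1,500 per well in 384-well plates, were grown with or without doxycycline from 24 h before compound addition to switch on EWS-FLI1 shRNA knockdown, then exposed for three days to library compounds at two or more concentrations or to DMSO controls. Signals were LOESS-corrected plate by plate, normalised to the negative-control median and log2-transformed.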

[1] = 0.103 µM, library screen: screen3, EWS-FLI1 expression: high (no doxycycline)
[2] = 0.103 µM, library screen: screen3, EWS-FLI1 expression: low (doxycycline-induced shRNA knockdown)
[3] = 0.308 µM, library screen: screen3, EWS-FLI1 expression: high (no doxycycline)
[4] = 0.308 µM, library screen: screen3, EWS-FLI1 expression: low (doxycycline-induced shRNA knockdown)
[5] = 0.926 µM, library screen: screen3, EWS-FLI1 expression: high (no doxycycline)
[6] = 0.926 µM, library screen: screen3, EWS-FLI1 expression: low (doxycycline-induced shRNA knockdown)
[7] = 2.8 µM, library screen: screen3, EWS-FLI1 expression: high (no doxycycline)
[8] = 2.8 µM, library screen: screen3, EWS-FLI1 expression: low (doxycycline-induced shRNA knockdown)
[9] = 8.3 µM, library screen: screen3, EWS-FLI1 expression: high (no doxycycline)
[10] = 8.3 µM, library screen: screen3, EWS-FLI1 expression: low (doxycycline-induced shRNA knockdown)
[11] = 25 µM, library screen: screen3, EWS-FLI1 expression: high (no doxycycline)
[12] = 25 µM, library screen: screen3, EWS-FLI1 expression: low (doxycycline-induced shRNA knockdown)
[13] = 0.25 µM, library screen: screen1, EWS-FLI1 expression: high (no doxycycline)
[14] = 0.25 µM, library screen: screen1, EWS-FLI1 expression: low (doxycycline-induced shRNA knockdown)
[15] = 2.5 µM, library screen: screen1, EWS-FLI1 expression: high (no doxycycline)
[16] = 2.5 µM, library screen: screen1, EWS-FLI1 expression: low (doxycycline-induced shRNA knockdown)
[17] = 0.025 µM, library screen: screen1, EWS-FLI1 expression: high (no doxycycline)
[18] = 0.025 µM, library screen: screen1, EWS-FLI1 expression: low (doxycycline-induced shRNA knockdown)
[19] = 0.25 µM, library screen: screen2, EWS-FLI1 expression: high (no doxycycline)
[20] = 0.25 µM, library screen: screen2, EWS-FLI1 expression: low (doxycycline-induced shRNA knockdown)
[21] = 2.5 µM, library screen: screen2, EWS-FLI1 expression: high (no doxycycline)
[22] = 2.5 µM, library screen: screen2, EWS-FLI1 expression: low (doxycycline-induced shRNA knockdown)
[23] = 25 µM, library screen: screen1, EWS-FLI1 expression: high (no doxycycline)
[24] = 25 µM, library screen: screen1, EWS-FLI1 expression: low (doxycycline-induced shRNA knockdown)

Measured: cell viability (log2)

CN1CC[C@H](c2c(O)cc(O)c3c(=O)cc(-c4ccccc4Cl)oc23)[C@H](O)C1
active: [1] -0.182 | [3] -0.451 | [4] -0.231 | [5] -1.4 | [6] -1.66 | [7] -3.54 | [8] -2.88 | [9] -4.29 | [10] -4.28 | [11] -4.33 | [12] -4.3
inactive: [2] -0.0654

CC(=O)OC1CC[C@@]2(C)C(CC[C@]3(C)C2CCC2C4CC(C)(C)CCC4(C(=O)O)CC[C@]23C)C1(C)C (some centres not stated)
inactive: [13] 0.0992 | [14] 0.055 | [15] 0.145 | [16] 0.119

CC(=O)Oc1cc(OC(C)=O)c2c(c1)OC(c1ccc(OC(C)=O)c(OC(C)=O)c1)C(OC(C)=O)C2 (configuration not stated)
inactive: [13] 0.1 | [14] 0.0336 | [15] 0.18 | [16] 0.104

CC(C)(O)[C@@H]1Cc2cc3ccc(=O)oc3cc2O1
inactive: [13] 0.0301 | [14] -0.0352 | [15] 0.107 | [16] 0.0444

COc1ccccc1-c1cc(=O)c2cccc(OC)c2o1
inactive: [13] 0.00414 | [14] -0.0253 | [15] 0.211 | [16] 0.0664

COc1cccc(-c2cc(=O)c3ccccc3o2)c1N
0.278: [13]
inactive: [17] 0.268 | [18] -0.0228 | [14] -0.0268 | [19] 0.18 | [20] 0.11 | [16] 0.0789 | [21] 0.195 | [22] 0.139 | [23] -0.0514 | [24] 0.0727
active: [15] -0.37

COc1ccccc1-c1cc(=O)c2c(OC)cccc2o1
inactive: [13] 0.121 | [14] -0.0186 | [15] 0.129 | [16] 0.0665

Cc1cc(OC(=O)c2c(C)cc(OC(=O)c3c(C)cc(O)cc3O)cc2O)cc(O)c1C(=O)O
inactive: [13] 0.154 | [14] 0.153 | [15] 0.0106 | [16] 0.113

CC[n+]1c(-c2ccccc2)c2cc(N)ccc2c2ccc(N)cc21
inactive: [13] 0.0617 | [14] 0.0391 | [16] -0.0126
active: [15] -1.89

NCCNC(=O)Cc1ccc(NC(=O)Cc2ccc(Nc3ncnc4c3ncn4C3OC(CO)C(O)C3O)cc2)cc1 (configuration not stated)
inactive: [19] 0.211 | [20] 0.142 | [21] 0.0909 | [22] 0.0423

O=C1/C(=C\c2ccccc2F)SC(=S)N1CN1CCOCC1
inactive: [13] 0.128 | [14] 0.0809 | [15] 0.107 | [16] -0.00103

O=C(O)CCCCCCCC(=O)O
active: [19] -0.13
inactive: [13] 0.000753 | [14] 0.0938 | [20] 0.0952 | [15] 0.149 | [16] 0.152 | [21] 0.0755 | [22] 0.0904

NCCCCC(=O)O
active: [19] -0.118
inactive: [13] 0.172 | [14] 0.0951 | [20] 0.128 | [15] 0.237 | [16] 0.0298 | [21] 0.0908 | [22] 0.116

NCCCC(=O)O
inactive: [13] 0.0628 | [14] 0.0888 | [19] 0.148 | [20] 0.12 | [15] 0.21 | [16] 0.0413 | [21] 0.0279 | [22] 0.142

CC(=O)NCCCCCC(=O)O
inactive: [13] 0.0566 | [14] 0.106 | [15] 0.0136 | [16] 0.0704

CCCCCCCC/C=C\CCCCCCCC(=O)O
inactive: [19] 0.0706 | [20] 0.117 | [21] 0.0994 | [22] 0.08

NCCCCCC(=O)O
inactive: [1] 0.214 | [2] 0.078 | [13] 0.0812 | [14] 0.00994 | [19] -0.00366 | [20] 0.09 | [3] 0.0847 | [4] 0.0858 | [5] 0.107 | [6] 0.0768 | [15] 0.144 | [16] 0.111 | [21] 0.0922 | [22] 0.111 | [7] 0.141 | [8] 0.0677 | [9] 0.085 | [10] 0.128 | [11] 0.0538 | [12] 0.145

COC(=O)[C@@H]1OC(=O)C2OC23[C@@]1(C)CCC1[C@]2(C)C(C[C@@H](O)[C@]13C)C(C)(C)[C@H](OC(C)=O)C[C@@H]2OC(C)=O (some centres not stated)
inactive: [13] 0.0653 | [14] 0.123 | [15] 0.0967 | [16] 0.0969

COCCN1C(=O)C(=Cc2c(Cl)cccc2Cl)SC1=S
inactive: [13] 0.153 | [14] 0.208 | [15] 0.122 | [16] 0.19

COc1c(C=O)c(O)cc2c1C(=O)c1ccccc1C2=O
inactive: [17] 0.0865 | [18] 0.0031 | [13] 0.118 | [14] -0.13 | [15] 0.0699 | [16] -0.209 | [23] 0.0121 | [24] -0.781

COc1cc(C)c2c(=O)c3c(O)cc(O)cc3oc2c1
inactive: [13] -0.0797 | [14] 0.0363 | [15] 0.0175 | [16] 0.108

CC(C)c1c(O)ccc2c1CCC1[C@@](C)(C=O)CCC[C@]21C (some centres not stated)
inactive: [13] 0.0641 | [14] 0.0754 | [15] 0.163 | [16] 0.289

CC1=C(C(=O)Nc2ccccc2Cl)C(c2ccc(O)cc2)NC(=S)N1 (configuration not stated)
inactive: [13] 0.145 | [14] -0.0151 | [15] 0.191 | [16] -0.0985

CCN(CC)c1ccc(C2C(C(=O)OC)=C(C)NC(C)=C2C(=O)OC)cc1
inactive: [13] 0.121 | [14] 0.087 | [15] 0.202 | [16] 0.078

CC[C@H](CC[C@@H](C)[C@H]1CC[C@H]2[C@@H]3CC=C4C[C@@H](OC(C)=O)CC[C@]4(C)[C@H]3CC[C@]12C)C(C)C
inactive: [13] 0.121 | [14] 0.139 | [15] 0.109 | [16] 0.182

CCCCCCCCCCCCC(=O)N1CCCCC1CNC(=O)C(N)CCCCN (configuration not stated)
inactive: [19] 0.125 | [20] 0.1 | [21] 0.117 | [22] 0.072
